Assay results taken from ChEMBL document CHEMBL3433997, “St. Jude Leishmania screening dataset” (2016).

Key:
Type in all cases: functional
[1] = molecular target: Solute carrier family 2, facilitated glucose transporter member 1 (Homo sapiens) (UniProt P11166); assay: ST_JUDE_LEISH: Cytotoxicity at 2uM final concentration against transgenic Leishmania Mexicana promastigotes LmGLUT1 that are glucose transport deficient and complemented with the human glucose transporter GLUT1. Activity is measured by DNA content using SYBR green in vitro
[2] = molecular target: Hexose transporter 1 (Plasmodium falciparum) (UniProt O97467); assay: ST_JUDE_LEISH: Cytotoxicity at 2uM final concentration against transgenic Leishmania Mexicana promastigotes LmPfHT that are glucose transport deficient and complemented with the Plasmodium falciparum hexose transporter. Activity is measured by DNA content using SYBR green in vitro
[3] = molecular target: Glucose transporter (Leishmania mexicana) (UniProt O61059); assay: ST_JUDE_LEISH: Cytotoxicity at 2uM final concentration against transgenic Leishmania Mexicana promastigotes LmGT2 that are glucose transport deficient and complemented with the L. Mexicana glucose transporter 2. Activity is measured by DNA content using SYBR green in vitro

Solute carrier family 2, facilitated glucose transporter member 1 (Homo sapiens), sequence (P11166 whole entry): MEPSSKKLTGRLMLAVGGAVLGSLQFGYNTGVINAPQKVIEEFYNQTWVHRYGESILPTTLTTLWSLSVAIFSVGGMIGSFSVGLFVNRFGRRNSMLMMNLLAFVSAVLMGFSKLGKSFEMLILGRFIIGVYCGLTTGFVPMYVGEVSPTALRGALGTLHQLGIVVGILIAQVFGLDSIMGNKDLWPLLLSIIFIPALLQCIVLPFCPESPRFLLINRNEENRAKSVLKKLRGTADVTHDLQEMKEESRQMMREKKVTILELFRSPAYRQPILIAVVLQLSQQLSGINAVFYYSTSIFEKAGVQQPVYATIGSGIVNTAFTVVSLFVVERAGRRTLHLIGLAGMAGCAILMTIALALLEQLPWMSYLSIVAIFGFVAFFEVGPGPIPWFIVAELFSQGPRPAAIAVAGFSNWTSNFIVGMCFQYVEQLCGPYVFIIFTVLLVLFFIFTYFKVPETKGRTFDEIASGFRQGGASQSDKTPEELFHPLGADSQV

Cc1ccccc1C1CCN(C2CCC(NC(=O)c3cc4cc(C(C)C)ccc4[nH]3)CC2)CC1 (stereo unspecified)
inhibition [1]: 1.91% | inhibition [2]: 2.91% | inhibition [3]: 1.43%

Cn1nc(C(F)(F)F)c(-c2ccc(F)cc2)c1NC(=O)Nc1ccc(F)cc1F
inhibition [1]: 2.96% | inhibition [2]: 2.65% | inhibition [3]: 2.29%

CN(C)S(=O)(=O)c1ccc(C(=O)N(c2nc(-c3ccccc3)cs2)C2CCCCC2)cc1
inhibition [1]: 3.2% | inhibition [2]: 3.31% | inhibition [3]: 2.06%

CN(C)c1ccc(-c2cscc2C(=O)NC2CCCN(Cc3cccnc3)C2)cc1 (stereo unspecified)
inhibition [1]: -0.4% | inhibition [2]: -0.27% | inhibition [3]: -0.28%

c1cc(Cc2ccc(Nc3c4ccccc4nc4ccccc34)cc2)cc(Nc2c3ccccc3nc3ccccc23)c1
inhibition [1]: 5.95% | inhibition [2]: 5.85% | inhibition [3]: 2.19%

CN1CCN(c2cc3c(cc2Cl)CCN3C(=O)Cc2ccc(Cl)c(NC(=O)Nc3cccc(C#N)c3)c2)CC1
inhibition [1]: -0.57% | inhibition [2]: -0.51% | inhibition [3]: -0.22%

c1ccc(Oc2ccc(Nc3ccnc4cc(-c5cccc(CN6CCOCC6)c5)ccc34)cc2)cc1
inhibition [1]: -0.77% | inhibition [2]: 0.67% | inhibition [3]: 1.46%

CC1(C)NC(N)=NC(=N)N1OCc1ccc2ccccc2c1CON1C(=N)N=C(N)NC1(C)C
inhibition [1]: 3.58% | inhibition [2]: 2.14% | inhibition [3]: 3.06%

Cc1n[nH]c2ccc(-c3cc(OC[C@@H](N)Cc4ccccc4)cnc3-c3ccc(OCc4cccc(F)c4)cc3)cc12
inhibition [1]: -0.24% | inhibition [2]: 0.68% | inhibition [3]: -0.73%

c1nc2nc3c(c(Nc4ccc5c(c4)CCC5)n2n1)CCC3
inhibition [1]: 3.23% | inhibition [2]: -0.85% | inhibition [3]: 1.24%

C#CC(C)(CO)N1CCCC1 (stereo unspecified)
inhibition [1]: 1.89% | inhibition [2]: 4.77% | inhibition [3]: 1.64%

CC(CO)(CO)NCc1cc2ccc3ccsc3c2c2ccccc12
inhibition [1]: 77.1% | inhibition [2]: 71.3% | inhibition [3]: 48%
